In PubChem BioAssay (EPA / NIEHS) one finds outcome and AC50 data, which are given here for 8 molecules.

Results filed as inconclusive are left out. Active and inactive are the calls of the source. Rule for the calls: active = hit-call score of the fitted dose curve at least 0.9, where 1 is the maximum; inconclusive = response in the unintended direction; inactive = score below 0.9.

The target of assay [1] is Androgen receptor (Homo sapiens) (UniProt P10275). Description: ATG_AR_TRANS: Attagene TRANS-FACTORIAL HepG2 Assay for human Androgen Receptor (AR) (AID 2282973). Particulars: HepG2 Attagene TRANS-FACTORIAL AR reporter transcription. In short, it runs like this:
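Steps: transfect HepG2 with multiple GAL4-UAS reporter transcription units (TRANS format, exogenous NR-Gal4 protein); dose 24 h; isolate RNA, reverse-transcribe, PCR-amplify, FAM-label, HpaI-digest; resolve by capillary electrophoresis. Positive direction vs DMSO.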

Assay [2] deals with human AMP-activated Protein Kinase, alpha 1 (AMPKa1), PRKAA1 (gene 5562) (UniProt Q13131). Description: NVS_ENZ_hAMPKa1: NovaScreen (NVS) Enzymatic Assay for human AMP-activated Protein Kinase, alpha 1 (AMPKa1) (AID 2283130). In short, it runs like this: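 Recombinant human AMPKα1 activity was measured cell-free by fluorescent substrate conversion with electrophoretic mobility-shift separation, 1 h after dosing. Duplicate single-point screening was at 25 uM; actives (≥30% inhibition) were retested in concentration-response up to 50 uM.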

The target in assay [3] is human Fibroblast Growth Factor Receptor 1 (FGFR1), FGFR1 (gene 2260) (UniProt P11362). Description: NVS_ENZ_hFGFR1: NovaScreen (NVS) Enzymatic Assay for human Fibroblast Growth Factor Receptor 1 (FGFR1) (AID 2283159). The method, boiled down:
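Cell-free recombinant kinase with fluorescent substrate, product separated by electrophoretic mobility shift; read 1 hour after dosing, loss of signal relative to DMSO. Initial screen in duplicate at 25 uM, actives followed in concentration series.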

Assay [4] addresses human Phosphatase and Tensin Homolog (PTEN), PTEN (gene 5728) (UniProt P60484). Nature of the assay: NVS_ENZ_hPTEN: NovaScreen (NVS) Enzymatic Assay for human Phosphatase and Tensin Homolog (PTEN) (AID 2283203). The method, boiled down: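 Cell-free recombinant human PTEN with fluorescent substrate; product separated by electrophoretic mobility shift and read by fluorescence 1 h after dosing. Primary screen in duplicate at 25 uM, actives followed in concentration series versus DMSO.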

Assay [5] deals with human Acetylcholinesterase (AChE), ACHE (gene 43) (UniProt P22303). Nature of the assay: NVS_ENZ_hAChE: NovaScreen (NVS) Enzymatic Assay for human Acetylcholinesterase (AChE) (AID 2283129). The method, boiled down: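 Cell-free colorimetric enzyme-activity assay; compounds read 0.33 hour after dosing, loss of signal vs DMSO baseline. Primary screen in duplicate at 25 uM single concentration, with active compounds retested in concentration series.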

Assay [6] addresses human Aurora Kinase A - serine/threonine-protein Kinase 6 (AurA), AURKA (gene 6790) (UniProt O14965). Description: NVS_ENZ_hAurA: NovaScreen (NVS) Enzymatic Assay for human Aurora Kinase A - serine/threonine-protein Kinase 6 (AurA) (AID 2283142). In short, it runs like this:
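Cell-free enzymatic assay with human Aurora A, 1 hour after dosing. Fluorescent substrate turnover detected after electrophoretic mobility shift separation of substrate and product. Screened at 25 uM, actives retested in concentration-response up to 50 uM.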

Assay [7] concerns the target human Epidermal Growth Factor Receptor (EGFR), EGFR (gene 1956) (UniProt P00533). Description: NVS_ENZ_hEGFR: NovaScreen (NVS) Enzymatic Assay for human Epidermal Growth Factor Receptor (EGFR) (AID 2283151). In short, it runs like this:
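Cell-free kinase assay, fluorescence plus electrophoretic mobility shift separating substrate and product, read 1 hour after dosing; loss of signal vs DMSO. Duplicate screen at 25 uM, then concentration-response to 50 uM.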

The target of assay [8] is human NIMA (Never In Mitosis Gene A)-Related Kinase 2 (NEK2), NEK2 (gene 4751) (UniProt P51955). Nature of the assay: NVS_ENZ_hNEK2: NovaScreen (NVS) Enzymatic Assay for human NIMA (Never In Mitosis Gene A)-Related Kinase 2 (NEK2) (AID 2283188). The method, boiled down:
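Cell-free NEK2 enzyme activity after 1 h exposure, read by fluorescence with electrophoretic mobility shift separating substrate and product. Primary screen in duplicate at 25 uM; actives then run as concentration series. Loss of signal versus DMSO scored.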

The target of assay [9] is human p21 Activated Kinase 4 (PAK4), PAK4 (gene 10298) (UniProt O96013). Description: NVS_ENZ_hPAK4: NovaScreen (NVS) Enzymatic Assay for human p21 Activated Kinase 4 (PAK4) (AID 2283189). The method, boiled down: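 Cell-free recombinant human PAK4 activity assay; fluorescent substrate and product separated by electrophoretic mobility shift, read 1 h after dosing. Initially tested in duplicate at 25 uM, relative to DMSO baseline.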

The target in assay [10] is human Protein Tyrosine Phosphatase Non-receptor Type 2 (PTPN2), PTPN2 (gene 5771) (UniProt P17706). Nature of the assay: NVS_ENZ_hPTPN2: NovaScreen (NVS) Enzymatic Assay for human Protein Tyrosine Phosphatase Non-receptor Type 2 (PTPN2) (AID 2283207). The method, boiled down: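 Cell-free recombinant enzyme with fluorescent substrate, product separated by electrophoretic mobility shift; read 1 h after dosing. Primary screen single concentration (25 uM) in duplicate; actives followed in concentration series; loss of signal versus DMSO.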

The target of assay [11] is rat Monoamine Oxidase, MAO-B, Peripheral (MAOBP), Maob (gene 25750) (UniProt P19643). Description: NVS_ENZ_rMAOBP: NovaScreen (NVS) Enzymatic Assay for rat Monoamine Oxidase, MAO-B, Peripheral (MAOBP) (AID 2283242).
Assay [12] addresses human Matrix Metalloproteinase-1 (MMP1), MMP1 (gene 4312) (UniProt P03956). Description: NVS_ENZ_hMMP1: NovaScreen (NVS) Enzymatic Assay for human Matrix Metalloproteinase-1 (MMP1) (AID 2283181). The method, boiled down: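 Human MMP1 enzyme activity measured by fluorescence 1 h after dosing, cell-free, with a specific substrate. Screened in duplicate at 25 uM; hits (e.g. 30% inhibition) run in concentration-response up to 50 uM; loss of signal versus DMSO.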

In assay [13] the target is human Raf-1 Proto-Oncogene, serine/threonine Kinase (RAF1), RAF1 (gene 5894) (UniProt P04049). Description: NVS_ENZ_hRAF1: NovaScreen (NVS) Enzymatic Assay for human Raf-1 Proto-Oncogene, serine/threonine Kinase (RAF1) (AID 2283216). The method, boiled down:
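Cell-free recombinant kinase with specific fluorescent substrate, product separated by electrophoretic mobility shift; read 1 h after dosing. Primary screen at 25 uM in duplicate; hits then run in concentration-response up to 50 uM, fitted as loss of signal versus DMSO.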

Assay [14] concerns the target human Androgen Receptor (AR), AR (gene 367) (UniProt P10275). Nature of the assay: ATG_hAR_XSP1: Attagene TRANS-FACTORIAL Multi-Species (XSP1) HepG2 Assay for human Androgen Receptor (AR) (AID 2283785). As to the method: ATG_XSP1_multi-species_TRANS is a cell-based, multiplexed assay created by modifying the existing Attagene TRANS-FACTORIAL system to include a panel of nuclear receptors from some or all the following species: human (Homo sapiens), mouse (Mus musculus), frog (Xenopus laevis), zebrafish (Danio rerio), chicken (Gallus gallus), and turtle (Chrysemys picta). The ECOTOX-FACTORIAL format uses HepG2, a human liver cell line, with measurements taken at 24 hours after chemical dosing in a 24-well plate. Xsp1 included 3 nM 6-alpha-fluorotestosterone to partially stimulate the androgen receptor.ATG_hAR_XSP1 is one of 29 assay components measured or calculated from the ATG_XSP1_multi-species_TRANS assay. It is designed to make measurements of mRNA induction, a form of inducible reporter, as detected with fluorescence intensity signals by Reverse transcription polymerase chain reaction (RT-PCR) and Capillary electrophoresis technology.The assay endpoint ATG_hAR_XSP1 was analyzed in the positive analysis fitting direction relative to DMSO as the negative control and baseline of activity. […] Furthermore, this assay endpoint can be referred to as a primary readout, because this assay has produced multiple assay endpoints where this one serves a reporter gene function. […]

For assay [15], the target named is human Caspase 2 (CASP2), CASP2 (gene 835) (UniProt P42575). Nature of the assay: NVS_ENZ_hCASP2: NovaScreen (NVS) Enzymatic Assay for human Caspase 2 (CASP2) (AID 2283135). In short, it runs like this: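 E. coli-expressed enzyme in a cell-free protease assay, fluorescence read 1 h after dosing. Compounds at 25 uM in duplicate, with concentration-response up to 50 uM for hits; loss of signal against DMSO baseline.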

In assay [16] the target is bovine Gamma-Aminobutyric Acid Type A Receptor BDZ, alpha 1 site (GABARa1), GABRA1 (gene 780973) (UniProt P08219). Nature of the assay: NVS_LGIC_bGABARa1: NovaScreen (NVS) Ligand-Gated Ion Channel Assay for bovine Gamma-Aminobutyric Acid Type A Receptor BDZ, alpha 1 site (GABARa1) (AID 2283321). In short, it runs like this:
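Radioligand competition binding on bovine cortical membranes, 0.75 h, filter-based scintillation counting. Primary single concentration 25 uM in duplicate; actives rerun in concentration-response to 50 uM max. Loss of signal fitted versus DMSO.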

Assay [17] concerns the target Voltage-dependent N-type calcium channel subunit alpha-1B (Rattus norvegicus) (UniProt Q02294). Description: NVS_IC_rCaChN: NovaScreen (NVS) Ion Channel Assay for rat Calcium Channel, Type N (CaChN) (AID 2283317).
Assay [18] has as its target rat CYP1A2, Cyp1a2 (gene 24297) (UniProt P04799). Description: NVS_ADME_rCYP1A2: NovaScreen (NVS) CYP450-related Enzyme Activity (ADME) Assay for rat CYP1A2 (AID 2283115). The method, boiled down: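 Cell-free recombinant rat enzyme with fluorogenic substrate, read by fluorescence intensity 1 hour after dosing. Loss of signal versus acetonitrile negative control; primary screen at 10 uM in duplicate, actives followed in concentration series.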

Assay [19] concerns the target rat Monoamine Oxidase, MAO-B, Central (MAOBC), Maob (gene 25750) (UniProt P19643). Nature of the assay: NVS_ENZ_rMAOBC: NovaScreen (NVS) Enzymatic Assay for rat Monoamine Oxidase, MAO-B, Central (MAOBC) (AID 2283238). The method, boiled down:
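Compounds were first tested in duplicate at 25 uM against MAO-B from rat brain tissue; those passing the inhibition threshold were retested in concentration series up to 50 uM. Radiodetection by scintillation counting at 1.17 h, analysed against DMSO baseline.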

In assay [20] the test system is rat Monoamine Oxidase, MAO-A, Central (MAOAC), gene 29253. Nature of the assay: NVS_ENZ_rMAOAC: NovaScreen (NVS) Enzymatic Assay for rat Monoamine Oxidase, MAO-A, Central (MAOAC) (AID 2283243).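 Note: potency refers to inhibition seen as signal drop below DMSO baseline.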 In short, it runs like this: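 Rat brain tissue extract used as enzyme source in a cell-free radiometric assay, read by scintillation counting 1.5 hours after dosing. Loss of signal relative to DMSO baseline scored; primary screen at 25 uM in duplicate, actives followed up in concentration series.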

Sequence of Androgen receptor (Homo sapiens) (P10275 whole entry, looked up, the tested form may be a part): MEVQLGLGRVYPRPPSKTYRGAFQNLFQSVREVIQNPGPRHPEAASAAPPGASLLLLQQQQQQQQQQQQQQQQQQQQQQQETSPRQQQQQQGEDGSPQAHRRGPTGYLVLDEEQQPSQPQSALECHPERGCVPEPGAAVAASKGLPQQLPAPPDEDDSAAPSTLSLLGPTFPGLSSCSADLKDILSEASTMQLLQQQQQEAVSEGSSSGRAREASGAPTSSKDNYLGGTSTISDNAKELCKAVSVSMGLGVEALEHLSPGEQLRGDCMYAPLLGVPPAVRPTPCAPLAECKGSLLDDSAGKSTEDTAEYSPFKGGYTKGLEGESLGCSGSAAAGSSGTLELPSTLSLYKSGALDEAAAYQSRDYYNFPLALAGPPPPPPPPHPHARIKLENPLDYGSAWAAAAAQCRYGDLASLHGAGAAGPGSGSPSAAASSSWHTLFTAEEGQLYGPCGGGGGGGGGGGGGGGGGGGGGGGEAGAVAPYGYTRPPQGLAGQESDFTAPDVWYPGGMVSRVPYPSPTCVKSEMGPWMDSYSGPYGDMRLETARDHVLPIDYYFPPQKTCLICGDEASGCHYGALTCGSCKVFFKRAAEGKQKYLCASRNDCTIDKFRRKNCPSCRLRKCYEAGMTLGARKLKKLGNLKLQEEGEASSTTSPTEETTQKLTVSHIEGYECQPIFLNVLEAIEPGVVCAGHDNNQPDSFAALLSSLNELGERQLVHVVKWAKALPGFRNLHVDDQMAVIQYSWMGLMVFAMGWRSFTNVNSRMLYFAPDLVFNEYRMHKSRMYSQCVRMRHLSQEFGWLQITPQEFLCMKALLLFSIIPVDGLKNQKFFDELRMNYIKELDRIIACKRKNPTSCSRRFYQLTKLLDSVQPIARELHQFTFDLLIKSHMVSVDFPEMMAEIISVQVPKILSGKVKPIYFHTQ
Sequence of human AMP-activated Protein Kinase, alpha 1 (AMPKa1), PRKAA1 (gene 5562) (Q13131 whole entry, looked up): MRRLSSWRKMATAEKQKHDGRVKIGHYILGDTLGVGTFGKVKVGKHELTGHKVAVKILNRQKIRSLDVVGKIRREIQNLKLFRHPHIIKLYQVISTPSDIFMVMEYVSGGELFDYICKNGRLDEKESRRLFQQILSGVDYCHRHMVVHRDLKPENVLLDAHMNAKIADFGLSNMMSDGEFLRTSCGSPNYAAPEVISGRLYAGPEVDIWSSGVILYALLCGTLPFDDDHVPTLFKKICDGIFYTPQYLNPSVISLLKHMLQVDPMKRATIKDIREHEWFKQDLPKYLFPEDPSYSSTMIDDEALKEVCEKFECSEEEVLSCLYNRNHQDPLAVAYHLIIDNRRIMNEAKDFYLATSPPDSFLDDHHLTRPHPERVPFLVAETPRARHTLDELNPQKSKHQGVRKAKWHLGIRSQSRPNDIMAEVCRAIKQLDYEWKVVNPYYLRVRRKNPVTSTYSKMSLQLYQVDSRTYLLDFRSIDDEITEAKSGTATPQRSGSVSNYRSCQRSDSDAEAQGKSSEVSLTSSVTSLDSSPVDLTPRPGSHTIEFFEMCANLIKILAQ
Sequence of human Epidermal Growth Factor Receptor (EGFR), EGFR (gene 1956) (P00533 whole entry, looked up): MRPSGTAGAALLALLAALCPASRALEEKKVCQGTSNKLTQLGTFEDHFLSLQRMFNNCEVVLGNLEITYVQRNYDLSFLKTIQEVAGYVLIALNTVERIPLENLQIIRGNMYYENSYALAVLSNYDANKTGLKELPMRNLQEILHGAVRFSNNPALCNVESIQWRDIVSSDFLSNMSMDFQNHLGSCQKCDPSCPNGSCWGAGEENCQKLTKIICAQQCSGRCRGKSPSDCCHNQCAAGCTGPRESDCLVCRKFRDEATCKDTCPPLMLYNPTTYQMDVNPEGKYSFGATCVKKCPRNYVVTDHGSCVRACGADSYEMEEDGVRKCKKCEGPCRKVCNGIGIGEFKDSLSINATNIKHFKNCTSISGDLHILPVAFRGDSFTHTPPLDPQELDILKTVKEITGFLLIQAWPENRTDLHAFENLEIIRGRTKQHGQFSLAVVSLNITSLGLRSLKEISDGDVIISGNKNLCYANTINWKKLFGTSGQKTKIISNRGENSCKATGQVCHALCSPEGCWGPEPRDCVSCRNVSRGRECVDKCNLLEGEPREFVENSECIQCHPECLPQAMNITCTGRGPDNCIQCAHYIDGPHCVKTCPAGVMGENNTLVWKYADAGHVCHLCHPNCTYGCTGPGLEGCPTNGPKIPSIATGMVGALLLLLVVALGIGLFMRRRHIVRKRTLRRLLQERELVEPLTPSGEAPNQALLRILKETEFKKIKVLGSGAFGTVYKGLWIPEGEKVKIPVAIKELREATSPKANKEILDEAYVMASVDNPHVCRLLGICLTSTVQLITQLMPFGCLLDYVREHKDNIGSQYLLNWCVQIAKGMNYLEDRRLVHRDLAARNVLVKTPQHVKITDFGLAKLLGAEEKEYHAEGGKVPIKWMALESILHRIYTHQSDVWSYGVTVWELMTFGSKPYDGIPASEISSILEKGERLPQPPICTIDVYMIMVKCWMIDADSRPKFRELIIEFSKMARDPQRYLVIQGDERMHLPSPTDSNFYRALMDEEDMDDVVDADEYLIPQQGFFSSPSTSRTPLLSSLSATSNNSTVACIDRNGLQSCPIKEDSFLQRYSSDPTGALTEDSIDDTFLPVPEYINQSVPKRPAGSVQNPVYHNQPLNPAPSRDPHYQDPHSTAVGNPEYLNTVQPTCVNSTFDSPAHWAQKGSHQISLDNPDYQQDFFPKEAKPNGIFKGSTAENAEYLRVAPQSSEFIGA
Sequence of human Caspase 2 (CASP2), CASP2 (gene 835) (P42575 whole entry, looked up): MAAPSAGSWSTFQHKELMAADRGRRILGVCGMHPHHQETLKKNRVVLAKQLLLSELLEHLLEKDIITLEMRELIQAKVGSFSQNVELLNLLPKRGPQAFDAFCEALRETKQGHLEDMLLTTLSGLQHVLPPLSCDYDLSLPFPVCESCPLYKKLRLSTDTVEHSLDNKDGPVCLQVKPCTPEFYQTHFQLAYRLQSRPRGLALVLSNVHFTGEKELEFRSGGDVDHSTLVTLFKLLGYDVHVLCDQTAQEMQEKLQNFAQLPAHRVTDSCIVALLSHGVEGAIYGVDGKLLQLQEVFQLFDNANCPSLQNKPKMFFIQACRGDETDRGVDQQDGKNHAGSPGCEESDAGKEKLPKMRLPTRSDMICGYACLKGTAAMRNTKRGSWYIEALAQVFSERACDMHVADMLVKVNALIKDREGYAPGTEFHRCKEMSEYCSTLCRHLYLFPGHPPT
Sequence of human Acetylcholinesterase (AChE), ACHE (gene 43) (P22303 whole entry, looked up): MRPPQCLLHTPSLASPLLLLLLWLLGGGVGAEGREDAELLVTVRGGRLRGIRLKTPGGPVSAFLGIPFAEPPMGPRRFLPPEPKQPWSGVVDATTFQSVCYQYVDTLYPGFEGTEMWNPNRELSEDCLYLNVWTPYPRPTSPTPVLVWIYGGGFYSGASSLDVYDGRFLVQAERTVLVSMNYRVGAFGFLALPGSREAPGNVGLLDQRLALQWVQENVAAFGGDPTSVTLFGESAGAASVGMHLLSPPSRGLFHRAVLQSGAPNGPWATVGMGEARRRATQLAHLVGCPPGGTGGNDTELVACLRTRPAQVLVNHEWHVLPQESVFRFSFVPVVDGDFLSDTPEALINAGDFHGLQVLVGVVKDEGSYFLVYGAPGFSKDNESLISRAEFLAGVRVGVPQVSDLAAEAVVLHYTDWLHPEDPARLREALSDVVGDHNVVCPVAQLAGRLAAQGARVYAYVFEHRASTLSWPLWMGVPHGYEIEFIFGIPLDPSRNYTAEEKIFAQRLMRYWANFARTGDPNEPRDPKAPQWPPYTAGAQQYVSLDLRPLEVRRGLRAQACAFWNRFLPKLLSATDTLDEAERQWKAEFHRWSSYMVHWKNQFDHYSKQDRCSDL
Sequence of human p21 Activated Kinase 4 (PAK4), PAK4 (gene 10298) (O96013 whole entry, looked up): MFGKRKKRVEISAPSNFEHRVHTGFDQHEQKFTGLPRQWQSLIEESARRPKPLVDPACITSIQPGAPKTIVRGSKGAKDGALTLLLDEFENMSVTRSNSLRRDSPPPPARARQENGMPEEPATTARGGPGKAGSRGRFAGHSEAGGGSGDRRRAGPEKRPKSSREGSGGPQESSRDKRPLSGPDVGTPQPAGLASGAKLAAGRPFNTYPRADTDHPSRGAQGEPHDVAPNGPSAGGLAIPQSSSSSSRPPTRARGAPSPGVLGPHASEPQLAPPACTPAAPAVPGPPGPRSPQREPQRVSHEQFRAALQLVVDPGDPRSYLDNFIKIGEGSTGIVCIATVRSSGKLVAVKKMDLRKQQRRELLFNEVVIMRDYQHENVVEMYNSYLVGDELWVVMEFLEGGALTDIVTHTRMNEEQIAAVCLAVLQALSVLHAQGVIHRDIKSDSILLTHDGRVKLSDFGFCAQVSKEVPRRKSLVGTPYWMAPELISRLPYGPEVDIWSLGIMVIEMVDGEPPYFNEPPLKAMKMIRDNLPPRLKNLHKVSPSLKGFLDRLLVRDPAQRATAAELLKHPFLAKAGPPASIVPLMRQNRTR
Sequence of rat Monoamine Oxidase, MAO-B, Peripheral (MAOBP), Maob (gene 25750) (P19643 whole entry, looked up): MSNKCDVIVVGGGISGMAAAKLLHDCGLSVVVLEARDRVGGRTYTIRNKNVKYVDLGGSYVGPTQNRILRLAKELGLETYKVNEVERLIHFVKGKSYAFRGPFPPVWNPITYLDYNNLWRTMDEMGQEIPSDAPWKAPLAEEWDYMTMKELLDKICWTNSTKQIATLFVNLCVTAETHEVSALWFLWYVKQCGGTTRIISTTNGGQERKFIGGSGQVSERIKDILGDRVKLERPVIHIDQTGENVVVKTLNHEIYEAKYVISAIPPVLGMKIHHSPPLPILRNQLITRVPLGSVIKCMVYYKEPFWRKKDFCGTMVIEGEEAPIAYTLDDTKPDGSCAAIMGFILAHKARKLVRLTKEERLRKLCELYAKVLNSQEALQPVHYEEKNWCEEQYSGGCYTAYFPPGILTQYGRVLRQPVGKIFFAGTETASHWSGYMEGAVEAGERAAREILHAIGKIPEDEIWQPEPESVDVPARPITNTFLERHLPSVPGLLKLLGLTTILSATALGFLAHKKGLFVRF

Regarding `COCC(C)OCC(C)O` (configuration not stated), the outcome in [1], in [2], in assay [3] and in assay [4] was inactive.
As to `COc1cc(C(=O)NC2CCN(C)CC2)ccc1Nc1ncc2c(n1)N(C1CCCC1)CC(F)(F)C(=O)N2C`, the outcome in assay [1], in assay [2], in assay [6], in [8], in [9] and in [11] was inactive. The values for the AC50 in assay [5], in assay [7] and in assay [10] were 23.4 µM (active), 12.2 µM (active) and 6.13 µM (active), respectively.
For `CCCCCC(=O)O`, the call in [1], in assay [2] and in assay [12] was inactive.
Consider `CC[C@H](c1ccc(O)cc1)[C@@H](CC)c1ccc(O)cc1`, for which the molecule was classed as inactive in [1] and in [14]. The AC50 in assay [5] is 4.88 µM (active); in [13], 38.5 µM (active).
`CCCCOC(=O)c1ccc(O)cc1`: the molecule was classed as inactive in assay [1] and in assay [15]. The AC50 in [16] is 35.1 µM (active).
For the molecule `COCC(C)OCC(C)OCC(C)O` (configuration not stated), the call in assay [1], in assay [15] and in assay [17] was inactive.
For the molecule `CN(C)C(=O)Nc1ccc(Cl)c(Cl)c1`, the call in [1], in [18] and in assay [19] was inactive. The AC50 in [20] is 13.6 µM (active).
With `N#C[C@@H]1CC(F)(F)CN1C(=O)CNC1CC2CCC(C1)N2c1ncccn1` (some centres not stated), the molecule was called inactive in assay [1] and in [7].
